This passage reports growth inhibition results from PubChem BioAssay (NCI).

Compounds without any hit were thinned out: in the full panel of roughly 79,000, 15% have a hit. A number with no mark means an inactive call. Rule as the data show it: active = growth inhibition above about 70%; inactive = the rest.

This assay can be described thus: NCI Yeast Anticancer Drug Screen. Data for the mlh1 rad18 strain (AID 175). The conditions noted are these: S. cerevisiae mlh1 rad18 strain growth inhibition; at 50.0 µM; hits give high values. A digest of the protocol: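 Compound-treated yeast growth, normalised to vehicle controls. Strain bears defined DNA repair mutations.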
As to `COc1ccc(C(O)c2ccccc2)cc1` (stereo not given), the growth inhibition is -15.2%.

`CCN(CC)c1ccc2nc3ccc(=[N+](CC)CC)cc-3oc2c1`: the growth inhibition is -258%. Under `CC(C)COC(=O)COC(=O)OCCOCCOC(=O)OCC(=O)OCC(C)C` stands 8.6%; under `COc1cc(/C=C/C(=O)c2ccccc2)cc(OC)c1OC`, -2.3%; under `S=C(Nc1ccccc1)N1CCCCC1`, -8.4%. In the case of `Nc1ccc(CC(=O)O)c(N)c1` it was -0.4%; in that of `CC1(O)OC(COc2ccc(Cl)cc2)COC1O` (stereo not given), 18.9%; in that of `O/N=C/c1ccc(O)cc1O`, -33.4%.

Turning to `C/C(=C\c1cc(Cl)ccc1OCC(=O)O)[N+](=O)[O-]`, the growth inhibition was 56.2%. Take `Nc1ccc(C(=O)c2ccc(N)c(Br)c2)cc1Br`: the growth inhibition is 4.05%. Under `COC(=O)c1ccccc1Br` stands 6.45%; under `CC1SC(N)=NC1=O` (stereo not given), 2.55%. In the case of `CCOC(=O)C(C#N)Cc1ccccc1` (stereo not given) it was -3.35%. As for `CCCCCCCO`, the growth inhibition is -11.9%. Under `COc1cc2c3cc1Oc1c(OC)c(OC)cc4c1C(Cc1ccc(O)c(c1)Oc1ccc(cc1)CC3N(C)CC2)N(C)CC4` (stereo not given) stands -89.8%.

With `Cc1ccc(Cl)cc1N1C(=O)CC(Sc2ccccc2N)C1=O` (stereo not given), the growth inhibition was 20.2%. Under `c1ccc(Sc2ccccc2)cc1` stands 0.85%.

As to `C#C[C@H]1CCCCCC1O` (stereo not given in full), the growth inhibition is 21.9%.

As for `CCOC(=O)c1coc(C(=O)OCC)c1C(=O)OCC`, the growth inhibition is 5.3%. In the case of `O=C1NC(=O)C2C(=O)NC(=O)C1C21CCc2ccccc21` (stereo not given) it was -7.45%.
